Laboratory results as given in PubChem BioAssay (NCI).
This is part of a sample that, as a whole, favours compounds with a hit. Of some 83,000 tested, about 20% had one in any assay.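 Assay: single dose, 48 h. Readout: percent growth (0 = no net growth; negative = cell death). Active: <10.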 Unmarked numbers belong to inactive results. Activity calls are given as the source filed them.

What was measured:
Experiment in all cases: NCI-60 one-dose screen, 48 h (100 = growth as untreated, 0 = no growth, -100 = all killed)
Conditions in all cases: 10 µM unless noted
DU-145 prostate = test system: DU-145 prostate
K-562 leukemia = test system: K-562 leukemia
MALME-3M melanoma = test system: MALME-3M melanoma
MDA-MB-231 breast = test system: MDA-MB-231 breast
RXF 393 renal = test system: RXF 393 renal
SF-268 CNS = test system: SF-268 CNS
SF-295 CNS = test system: SF-295 CNS
SF-539 CNS = test system: SF-539 CNS
UACC-257 melanoma = test system: UACC-257 melanoma
M14 melanoma = test system: M14 melanoma
HCT-15 colon = test system: HCT-15 colon
HT29 colon = test system: HT29 colon
SNB-75 CNS = test system: SNB-75 CNS
SNB-19 CNS = test system: SNB-19 CNS
U251 CNS = test system: U251 CNS
PC-3 prostate = test system: PC-3 prostate
SK-MEL-5 melanoma = test system: SK-MEL-5 melanoma
UACC-62 melanoma = test system: UACC-62 melanoma
LOX IMVI melanoma = test system: LOX IMVI melanoma
SK-MEL-28 melanoma = test system: SK-MEL-28 melanoma

| Compound | growth (DU-145 prostate) | growth (K-562 leukemia) | growth (MALME-3M melanoma) | growth (MDA-MB-231 breast) | growth (RXF 393 renal) | growth (SF-268 CNS) | growth (SF-295 CNS) | growth (SF-539 CNS) | growth (UACC-257 melanoma) | growth (M14 melanoma) | growth (HCT-15 colon) | growth (HT29 colon) | growth (SNB-75 CNS) | growth (SNB-19 CNS) | growth (U251 CNS) | growth (PC-3 prostate) | growth (SK-MEL-5 melanoma) | growth (UACC-62 melanoma) | growth (LOX IMVI melanoma) | growth (SK-MEL-28 melanoma) |
| --- | --- | --- | --- | --- | --- | --- | --- | --- | --- | --- | --- | --- | --- | --- | --- | --- | --- | --- | --- | --- |
| CCOC(=O)c1c2c(cn1Cc1ccccc1)-c1oncc1CC2 | 107% | 101% | 114% | 90.6% | 93.3% | 83.6% | 98.5% | 86% | 112% | 111% | 105% | 111% | 84% | 84.9% | 72.7% | 97.3% | 102% | 91.9% | 98.9% | 108% |
| COc1ccc2c(c1)/C(=C1/S/C(=N/c3nnc(C)s3)NC1=O)C(=O)N2Cc1ccc(Br)cc1 | 41.6% | 34.8% | 68.3% | 53.4% | 49.6% | 36% | 15.4% | 42.7% | 57.4% | 37% | 27.5% | 35.4% | 45.7% | 24.7% | 14.3% | 21.9% | 36.3% | 32.9% | 32.1% | 32.6% |
| CCn1cc(C(=O)O)c(=O)c2cc(F)c(N3CCN(S(=O)(=O)c4ccc(Cl)cc4)CC3)cc21 | 31.7% | 21.4% | 23.8% | 41.1% | 13.4% | 22.7% | 3.94% (active) | 21.7% | 29% | 18.9% | 15.7% | 7.87% (active) | 41.8% | 20.6% | 12% | 25.3% | 26.6% | 21.5% | 19.9% | 44.6% |
| CC(=O)OCC1O[C@@H](OC(C)=O)[C@@H](NC(=O)NS(=O)(=O)c2ccccc2)C(OC(C)=O)[C@@H]1OC(C)=O (stereo not given in full) | 108% | 94.6% | 103% | 105% | 108% | 100% | 94.4% | 97.2% | 118% | 108% | 96.6% | 111% | 91.2% | 98.7% | 106% | 102% | 102% | 101% | 99.6% | 108% |
| N#Cc1c(N)nc(Nc2nc3ccccc3[nH]2)nc1-c1ccc(Cl)cc1 | 123% | 92.3% | 125% | 106% | 114% | 101% | 112% | 111% | 109% | 103% | 109% | 95.4% | 95.1% | 107% | 97.6% | 94.8% | 99.9% | 113% | 96.2% | 115% |
| CC1=C(C)C[C@]2(C(=O)O[C@H]3CCCC[C@@H]32)[S@](=O)C1 | 107% | 102% | 110% | 125% | 112% | 96.4% | 106% | 114% | 97.7% | 103% | 112% | 95.3% | 98.4% | 105% | 98.8% | 110% | 107% | 104% | 97.6% | 118% |
| O=CN/N=C/c1ccc(Cl)c([N+](=O)[O-])c1 | 24.5% | 15.4% | 30% | 43.9% | 40.1% | 21.5% | 3.88% (active) | 22.2% | 18.2% | 29% | 47.3% | 6.89% (active) | 62.2% | 32.5% | 11.9% | 1.87% (active) | 14.2% | 18% | 17% | 43% |
| CCCCCCNC(=O)Oc1ccc(/C(=C(/C)Cc2ccc(OC)cc2)c2ccc(OCCN(C)C)cc2)cc1 | 78.7% | -38.8% (active) | -34.7% (active) | 43% | 51.4% | 72.3% | 65.8% | 73.2% | 5.2% (active) | -53.9% (active) | 1.78% (active) | -7.26% (active) | 50.5% | 78.8% | 23.4% | 56.3% | -49.6% (active) | 40.5% | -15.9% (active) | 68.6% |
